Screening data from PubChem BioAssay.
ALOX15 inhib: 15-hLO (ALOX15) enzyme inhibition; 74,000 tested, 1.4% active; AID 887; Potency, µM (doses to about 57.1 µM), inactives show at the highest dose activity change, negative = inhibition, hits mostly inhibitors; purified 15hLO-1, xylenol orange hydroperoxide absorbance; P16050; also: potency is read from the fitted curve at half-maximal effect; % is scaled to controls: 0 for no effect and ±100 for the full control effect; nearly all actives have a fitted effect of over 55% in size
Target sequence (P16050 whole entry, looked up): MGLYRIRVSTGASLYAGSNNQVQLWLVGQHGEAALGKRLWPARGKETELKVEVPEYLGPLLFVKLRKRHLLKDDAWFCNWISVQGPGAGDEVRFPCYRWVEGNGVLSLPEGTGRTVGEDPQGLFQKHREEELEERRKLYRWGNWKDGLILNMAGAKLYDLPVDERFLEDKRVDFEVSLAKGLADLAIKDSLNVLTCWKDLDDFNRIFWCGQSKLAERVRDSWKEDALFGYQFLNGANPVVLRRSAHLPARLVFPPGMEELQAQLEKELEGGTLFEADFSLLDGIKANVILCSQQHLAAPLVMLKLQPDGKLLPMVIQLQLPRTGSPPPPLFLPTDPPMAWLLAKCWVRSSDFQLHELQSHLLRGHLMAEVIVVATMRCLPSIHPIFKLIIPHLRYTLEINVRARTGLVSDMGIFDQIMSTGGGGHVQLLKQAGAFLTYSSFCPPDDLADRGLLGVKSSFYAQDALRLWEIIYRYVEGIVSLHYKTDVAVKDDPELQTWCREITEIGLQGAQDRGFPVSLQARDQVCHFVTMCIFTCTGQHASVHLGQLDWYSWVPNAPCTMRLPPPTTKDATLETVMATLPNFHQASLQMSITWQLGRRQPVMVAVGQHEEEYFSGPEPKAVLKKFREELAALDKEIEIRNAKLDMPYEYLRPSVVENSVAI
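Compounds were preincubated 15 min at room temperature with 40 nM purified human enzyme (25 mM Hepes pH 7.5, 0.01% Triton X-100); 50 uM arachidonic acid reacted 6 min. Fe-xylenol orange detection, 30 min, absorbance ratio 573/405 nm.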
TsaE inh: YjeE (TsaE) inhibition, E. coli | P0AF67 | purified YjeE enzyme, qHTS inhibition assay | Potency, µM | 71,000 tested, 0.05% active | AID 605
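Fluorescence polarization of a BODIPY Texas Red–ADP probe (2 uM) bound to purified YjeE (10 uM) was read after 15 min room-temperature incubation with compounds. Loss of polarization marks inhibitors; ADP serves as titrated control.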
Hsp90 Hop PPI: changes Hsp90-Hop TPR2A binding signal, up or down; AID 595; 71,000 tested, 0.44% active; AlphaScreen TPR2A-His6 binding biotin-Hsp90 C-terminal peptide; Potency, µM (highest dose often 57 µM), for the others: top-dose activity change, negative = inhibition; active = well fitted curve in either direction with a large enough effect; inconclusive = small, poorly fitted or top-dose-only effect, or another doubt; also: potency is read from the fitted curve at half-maximal effect; % is scaled to controls: 0 for no effect and ±100 for the full control effect
Pol III holo inh: inhibitors of bacterial DNA polymerase III holoenzyme; 71,000 tested, 0.25% active; Potency, µM (doses to about 57.1 µM), for inactives: top-dose activity change, negative = inhibition; reconstituted DNA polymerase III holoenzyme replication, biochemical; also: potency is read from the fitted curve at half-maximal effect; % is scaled to controls: 0 for no effect and ±100 for the full control effect
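Reconstituted *E. coli* holoenzyme (0.35 nM Pol III, 1 nM beta, 154 nM SSB, 2 nM primase) was preincubated with compound for 15 min at RT. Synthesis on 1.4 nM ssM13Gori ran 35 min, then was stopped with PicoGreen/EDTA and read as dsDNA fluorescence.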
Tau fil binding: binders of human tau filaments | P10636 | recombinant tau filaments, thioflavin S fluorescence, 15 h; filaments grown with octadecylsulfate alongside compound | Potency, µM (top dose mostly 57.1 µM), without a hit: top-dose activity change, negative = inhibition | 71,000 tested, 2% active;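 also: potency is read from the fitted curve at half-maximal effect; % is scaled to controls: 0 for no effect and ±100 for the full control effect; actives lower thioflavin S fluorescence by blocking filaments or displacing dye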
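Quantitative HTS: thioflavine S signal from ODS-induced tau filaments, excited at 450 nm, emission 510 nm. Conditions: 1 uM tau, 30 uM ODS, 15 h at 37 C, pH 7.4.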
Active calls of the source: *; i = inactive; u = inconclusive; x = no result given; ! = not confirmed by another sample; [ ] = dose if it differs, or a comment. Most compounds without a hit are left out; they make up all but 3.3% or so of the library. Unless noted, calls follow the shape of the dose curve; as a rule, active = well fitted curve in the direction sought with a large enough effect; inconclusive = small, poorly fitted or top-dose-only effect, or another doubt; inactive = no such curve, though single readings can be large; an effect the other way counts as inactive or inconclusive.

SMILES	ALOX15 inhib	TsaE inh	Hsp90 Hop PPI	Pol III holo inh	Tau fil binding
O=S(=O)(O)c1cc(S(=O)(=O)O)c2c(N=Nc3cccc4ccccc34)c(O)ccc2c1	-6.4%[11.4 µM]	i	u	-6.8%[11.4 µM]	3.98µM*
NC(N)=NCCCCN=C(N)N	u	i	u	-1.2%	31.6µM*!
O=c1c2c3nc4ccccc4nc3n(/N=C/c3ccco3)c2ncn1CCC1=CCCCC1	-19.7%	i	0.1%	1.0%	7.94µM*
COc1ccccc1NC(=O)N1CCCC1C(=O)Nc1ccc(NC(C)=O)cc1 (stereo not drawn)	6.1%	i	1.0%	-3.5%	-5.9%
CCC1c2ccc(C)n2CCN1C(=O)Nc1ccccc1OC (stereo not drawn)	3.16µM*	i	-8.4%	1.1%	206.6%
COc1ccc2[nH]cc(CCNc3ncncc3-c3ccc(N(C)C)cc3)c2c1	-1.9%	i	u	-4.7%	25.1µM*
Cc1cc2oc3c(c(=O)c2cc1C)C(c1ccc(F)cc1)N(CCCN1CCOCC1)C3=O (stereo not drawn)	-15.4%	i	-1.0%	-6.4%	20µM*
O=C(O)C1=CC(=C(c2ccc(O)c(C(=O)O)c2)c2ccc(O)c(C(=O)O)c2)C=CC1=O	2.51µM*	i	u	0.0794µM*	-4.8%
CCOC(=O)N1CCN(C(=O)Cn2ncc3ccccc32)CC1	3.6%	i	-2.8%	25.1µM*	-6.6%
COc1ccc(OC2C(O)COC2/C=C/C#Cc2ccc(F)cc2F)cc1 (stereo not drawn)	-10.3%[11.4 µM]	x	x	x	x
CN1Cc2cc(C(=O)c3cc(Cl)cc(CSc4ncccn4)c3O)cnc2NC1=O	-17.8%	i	-5.8%	-6.4%	15.8µM*
N#CC1=C(N)S[C@H](C(=O)C23CC4CC(CC(C4)C2)C3)[C@H]1c1ccncc1	12.6µM*	i	-16.1%	9.3%	-8.9%
CCCCn1nc(NC(=O)c2cccs2)c2cc3cc(OC)ccc3nc21	u	i	20µM*	9.5%	66.7%
O=S(=O)(O)c1ccc2c(N=Nc3c(O)ccc4ccccc34)cccc2c1	-14.1%[11.4 µM]	i	u	-11.4%[11.4 µM]	3.16µM*
O=[N+]([O-])c1ccc(NCCO)c(OCCO)c1	-23.1%	i	-2.1%	-10.4%	-4.0%
COc1cc(NC(=O)NCCN2CCN(c3ccc(Cl)cc3)CC2)ccc1C	u	i	-17.8%	-1.2%	12.6µM*
COC(=O)c1cc(CSc2nc3ccc(C)cc3[nH]2)oc1C	-5.4%	i	-0.7%	-0.7%	-1.9%
COc1cc2c(cc1O)[C@@H](c1cc(O)c(O)c(OC)c1)[C@@](O)(C(=O)O)[C@@H](CO)[C@@H]2O	0.5%[11.4 µM]	i	0.3%[11 µM]	-9.3%[11.4 µM]	5.5%[11.4 µM]
CN(C)C(=O)c1ccc(-c2ccc3ncnc(NCc4ccccc4)c3c2)cc1	13.3%	i	-1.3%	-1.7%	6.5%
Nc1ccc(N)c(Cl)c1	u	u	-22.2%	-6.7%	31.6µM*
NCCSS(=O)(=O)CCN	20.6%[11.4 µM]	i	-1.8%[11 µM]	-6.2%[11.4 µM]	4.3%[11.4 µM]
CCOC(=O)c1cc(-c2ccccc2)sc1N	u	i	-16.2%	-2.7%	25.1µM*
COc1ccc([C@@H]2OC[C@]3(COC(C)=O)[C@H](C)C=C(C)[C@@H]2[C@H]3C)cc1	x	i	u	-3.5%	u
CCOC(=O)c1[nH]c2ccc(OC)cc2c1NC(=O)c1ccc2c(c1)OCO2	-18.2%	x	x	x	x
COc1ccc2nc(N3CCC(O)CC3)c(C#N)cc2c1	2.4%	i	3.8%	-6.1%	i
SMILES	ALOX15 inhib	TsaE inh	Hsp90 Hop PPI	Pol III holo inh	Tau fil binding
N[C@@H](C(=O)O)[C@@H]1C[C@H]1C(=O)O	x	i	-3.6%	0.7%	7.6%
N#Cc1cc2c(nc1SCc1nc3ccccc3[nH]1)CCC2	15.8µM*	i	12.1%	-7.0%	31.6µM*
O=C(CSc1nnc(-c2cccs2)o1)c1cccs1	-7.3%	i	-3.0%	0.5%	7.9%
CCN1C(=O)/C(=C2/Sc3ccc(OC)cc3N2C)SC1=Nc1cccc(O)c1	-13.7%	i	-7.2%	-5.7%	3.16µM*
CC1(C)CC(=O)C2=C(C1)OC(N)=C(C#N)C2C1CC=CCC1 (stereo not drawn)	31.6µM*	i	-0.3%	-1.5%	-11.2%
Nc1ncnc2c1nc(-c1ccccc1)n2[C@H]1O[C@@H](CO)[C@@H](O)[C@H]1O	-7.3%[11.4 µM]	i	-1.8%[11 µM]	-4.1%[11.4 µM]	5.1%[11.4 µM]
COc1ccccc1CNc1ncncc1-c1ccccc1C	u	i	-1.7%	-4.1%	3.6%
O=c1cc(-c2ccccc2O)oc2c(O)c(O)ccc12	u	i	-21.9%	0.501µM*	39.8µM*
C=CCn1c(-c2cccs2)nc2ccccc21	-0.4%	i	-0.4%	-5.9%	2.8%
CO[C@@H]1/C=C\O[C@]2(C)Oc3c(C)c(O)c4c(O)c(cc(O)c4c3C2=O)NC(=O)/C(C)=C\C=C/[C@H](C)[C@@H](O)[C@H](C)[C@H](O)[C@H](C)[C@H](OC(C)=O)[C@@H]1C	-16.8%[11.4 µM]	i	-5.6%[11 µM]	-2.1%[11.4 µM]	-6.8%[11.4 µM]
COc1ccc(CCNC[C@H](O)c2ccc(O)cc2)cc1OC	6.7%	i	-10.2%	3.5%	-1.1%
O=C1CN(CC(=O)N2CCOCC2)c2ccccc2O1	-1.3%	i	-10.6%	-26.4%	u
COc1cc2ccc(=O)oc2c(O)c1O	12.6µM*!	i	-1.8%	-7.6%	u
Cc1ccc(N(CC(=O)O)S(=O)(=O)c2cccc3nonc23)cc1	-1.5%	i	1.8%	0.7%	-4.9%
COc1ccc(-c2coc3cc(O)cc(O)c3c2=O)cc1	-26.8%[25.6 µM]	i	-8.8%	-4.1%	u
CN(C)CCCCNC(=O)c1ccc(-n2c(=O)c(=O)[nH]c3ccccc32)cc1	-3.6%	x	x	x	x
Cc1ccc(-c2cc(C(F)F)n3ncc(C(=O)N4CCN5CCCC5C4)c3n2)cc1 (stereo not drawn)	-6.3%	i	-5.2%	-2.0%	25.1µM*
Cc1ccc(/C=c2\sc3nc(-c4ccco4)nn3c2=O)o1	u	i	-23.4%	3.98µM*	-14.6%
O=C1Nc2cccnc2Sc2ccccc21	15.8µM*	i	-1.5%	-4.2%	-4.4%
O=C(O)c1cc(NCc2cccs2)ccc1N1CCOCC1	1.5%	i	-2.0%	0.7%	-4.6%
O=C(CC1Nc2ccccc2NC1=O)NCc1cccnc1 (stereo not drawn)	15.8µM*	i	-9.8%	-6.9%	-8.2%
O=C1[C@@H]2[C@@H]3C=C[C@H]([C@@H]2C(=O)N1CN1CCSCC1)[C@@H]1[C@@H]2C(=O)N(CN4CCSCC4)C(=O)[C@@H]2[C@H]31	3.0%[11.4 µM]	i	0.0%[11 µM]	5.6%[11.4 µM]	3.3%[11.4 µM]
CCOc1cccc(C2c3c(oc4cc(C)c(C)cc4c3=O)C(=O)N2CCCN(C)C)c1 (stereo not drawn)	10.7%	i	-2.3%	-4.6%	12.6µM*
COc1ccccc1CNc1ncncc1-c1ccoc1	10µM*	i	u	-3.0%	-7.8%
CN(C)c1ccc(-c2cncnc2Nc2ccc(F)cc2)cc1	2.51µM*	i	-16.5%	2.6%	-9.5%
COc1cc2cc(C(c3nnnn3C3CCCC3)N3CCc4ccccc43)c(=O)[nH]c2cc1OC (stereo not drawn)	20µM*	i	u	u	-1.4%
Cc1ccccc1Cn1cc(NC(=O)c2cc3nc(-c4ccco4)cc(C(F)(F)F)n3n2)cn1	u	i	-6.1%	2.7%	3.16µM*
CCOC(=O)c1[nH]cnc1C(=O)O	4.9%	i	25.1µM*	-1.9%	-0.1%
CO[C@@H]1COC(=O)C/C=C\[C@H](C)COC(=O)[C@H](C)NC(=O)C/C=C\[C@H]1C	3.0%[11.4 µM]	x	x	x	x
CN1CSC2=C(C#N)C(c3cccc(OCc4ccccc4)c3)CC(=O)N2C1 (stereo not drawn)	5.01µM*	i	-3.6%[2.3 µM]	-7.4%	-16.3%
